Assay results reported in PubChem BioAssay AID1159580 (chemical genetic matrix, 2015).
Screen size: about 5,500 compounds; about 2,000 (36%) were called active. Not shown: some 18% with an inconclusive outcome. Some of the results follow. A number with no mark means an inactive call. No stated cut-off is given here; in the data, active means normalized growth mostly below about 0.91 (no sharp cut-off); inconclusive means no clear call, values can overlap the other calls; inactive means mostly above about 0.92.

Test: chemical genetic growth profiling, strain panel (AID 1159580);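 further: tested at 20 µM; growth read once vehicle control cultures reached saturation at 30 °C; 1 = growth at the plate median or of vehicle wells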
Details: S. cerevisiae deletion strains, growth OD
[1] = locus YDL101C, strain DUN1, stronger effect = lower value
[2] = locus YHR030C, strain SLT2, stronger effect = lower value
[3] = locus YAL013W, strain DEP1, stronger effect = lower value
[4] = locus YBR229C, strain ROT2, stronger effect = lower value
[5] = locus YDR150W, strain NUM1, stronger effect = lower value
[6] = locus YEL061C, strain CIN8, stronger effect = lower value
[7] = locus YGR078C, strain PAC10, stronger effect = lower value
[8] = locus YHR087W, strain rtc3, stronger effect = lower value
[9] = locus YJL187C, strain SWE1, stronger effect = lower value
[10] = locus YJR043C, strain POL32, stronger effect = lower value
[11] = locus YJR075W, strain HOC1, stronger effect = lower value
[12] = locus YKL190W, strain CNB1, stronger effect = lower value
[13] = locus YLR039C, strain RIC1, stronger effect = lower value
[14] = locus YLR058C, strain SHM2 (second series), stronger effect = lower value
[15] = locus YLR085C, strain ARP6, stronger effect = lower value
[16] = locus YLR262C, strain YPT6, stronger effect = lower value
[17] = locus YML094W, strain GIM5, stronger effect = lower value
[18] = locus YMR219W, strain ESC1, stronger effect = lower value
[19] = locus YMR263W, strain SAP30, stronger effect = lower value
[20] = locus YNL153C, strain GIM3, stronger effect = lower value
[21] = locus YNL298W, strain CLA4 (second series), stronger effect = lower value
[22] = locus YNL322C, strain KRE1, stronger effect = lower value
[23] = locus YNR030W, strain Alg12, stronger effect = lower value
[24] = locus YPL055C, strain LGE1, stronger effect = lower value
[25] = locus YPL241C, strain CIN2, stronger effect = lower value
[26] = locus YPR135W, strain CTF4, stronger effect = lower value

N#Cc1cccc(CSc2nc3ccc(C(F)(F)F)cc3[nH]2)c1
normalized growth (locus YAR019C, strain CDC15, stronger effect = lower value): 0.965 | normalized growth (locus YBL105C, strain PKC1, stronger effect = lower value): 0.968 | normalized growth (locus YBR135W, strain CKS1, stronger effect = lower value): 0.973 | normalized growth (locus YBR136W, strain MEC1, stronger effect = lower value): 0.968 | normalized growth (locus YBR160W, strain CDC28, stronger effect = lower value): 0.968 | normalized growth (locus YDL017W, strain CDC7, stronger effect = lower value): 0.972 | normalized growth (locus YDL028C, strain MPS1, stronger effect = lower value): 0.978 | normalized growth [1]: 0.969 | normalized growth (locus YDL108W, strain KIN28, stronger effect = lower value): 0.973 | normalized growth (locus YDL132W, strain cdc53, stronger effect = lower value): 0.976 | normalized growth (locus YDL214C, strain PRR2, stronger effect = lower value): 0.893 | normalized growth (locus YDR052C, strain DBF4, stronger effect = lower value): 0.962 | normalized growth (locus YDR054C, strain cdc34, stronger effect = lower value): 0.962 | normalized growth (locus YDR226W, strain ADK1, stronger effect = lower value): 0.969 | normalized growth (locus YDR477W, strain SNF1, stronger effect = lower value): 0.903 | normalized growth (locus YER123W, strain YCK3, stronger effect = lower value): 0.881 | normalized growth (locus YER133W, strain GLC7, stronger effect = lower value): 0.895 | normalized growth (locus YFL009W, strain cdc4, stronger effect = lower value): 0.974 | normalized growth (locus YFL029C, strain CAK1, stronger effect = lower value): 0.966 | normalized growth (locus YFR003C, strain YPI1, stronger effect = lower value): 0.97 | normalized growth (locus YFR019W, strain FAB1, stronger effect = lower value): 0.936 | normalized growth (locus YFR028C, strain CDC14, stronger effect = lower value): 0.971 | normalized growth (locus YGR040W, strain KSS1, stronger effect = lower value): 0.908 | normalized growth (locus YGR052W, strain FMP48, stronger effect = lower value): 0.938 | normalized growth (locus YGR092W, strain DBF2, stronger effect = lower value): 0.933 | normalized growth [2]: 0.858 | normalized growth (locus YHR079C, strain IRE1, stronger effect = lower value): 0.851 | normalized growth (locus YHR082C, strain KSP1, stronger effect = lower value): 0.965 | normalized growth (locus YHR205W, strain SCH9, stronger effect = lower value): 0.898 | normalized growth (locus YIL147C, strain SLN1, stronger effect = lower value): 0.972 | normalized growth (locus YJL095W, strain BCK1, stronger effect = lower value): 0.901 | normalized growth (locus YJL128C, strain PBS2, stronger effect = lower value): 0.909 | normalized growth (locus YJL157C, strain FAR1, stronger effect = lower value): 0.89 | normalized growth (locus YJR016C, strain ILV3, stronger effect = lower value): 0.97 | normalized growth (locus YJR066W, strain TOR1 (second series), stronger effect = lower value): 0.848 | normalized growth (locus YJR066W, strain TOR1, stronger effect = lower value): 0.935 | normalized growth (locus YKL048C, strain ELM1, stronger effect = lower value): 0.963 | normalized growth (locus YKL067W, strain YNK1, stronger effect = lower value): 0.889 | normalized growth (locus YKL101W, strain HSL1, stronger effect = lower value): 0.901 | normalized growth (locus YKL193C, strain SDS22, stronger effect = lower value): 0.973 | normalized growth (locus YKL203C, strain TOR2, stronger effect = lower value): 0.937 | normalized growth (locus YLR113W, strain HOG1, stronger effect = lower value): 0.793 (active) | normalized growth (locus YLR133W, strain CKI1, stronger effect = lower value): 0.898 | normalized growth (locus YLR403W, strain SFP1, stronger effect = lower value): 0.907 | normalized growth (locus YML070W, strain DAK1, stronger effect = lower value): 0.889 | normalized growth (locus YMR001C, strain CDC5, stronger effect = lower value): 0.971 | normalized growth (locus YMR205C, strain PFK2 (second series), stronger effect = lower value): 0.924 | normalized growth (locus YMR277W, strain FCP1, stronger effect = lower value): 0.969 | normalized growth (locus YNL006W, strain LST8, stronger effect = lower value): 0.97 | normalized growth (locus YNL020C, strain ARK1, stronger effect = lower value): 0.892 | normalized growth (locus YNL161W, strain CBK1, stronger effect = lower value): 0.965 | normalized growth (locus YNL183C, strain NPR1, stronger effect = lower value): 0.92 | normalized growth (locus YNL207W, strain RIO2, stronger effect = lower value): 0.966 | normalized growth (locus YNL222W, strain SSU72, stronger effect = lower value): 0.976 | normalized growth (locus YNL307C, strain MCK1 (second series), stronger effect = lower value): 0.89 | normalized growth (locus YOL078W, strain AVO1, stronger effect = lower value): 0.974 | normalized growth (locus YOL136C, strain PFK27, stronger effect = lower value): 0.858 | normalized growth (locus YOR061W, strain CKA2, stronger effect = lower value): 0.9 | normalized growth (locus YOR119C, strain RIO1, stronger effect = lower value): 0.962 | normalized growth (locus YOR231W, strain MKK1, stronger effect = lower value): 0.871 | normalized growth (locus YOR329C, strain SCD5, stronger effect = lower value): 0.96 | normalized growth (locus YPL031C, strain PHO85, stronger effect = lower value): 0.88 | normalized growth (locus YPL153C, strain RAD53, stronger effect = lower value): 0.899 | normalized growth (locus YPL204W, strain HRR25, stronger effect = lower value): 0.877 | normalized growth (locus YPL209C, strain IPL1, stronger effect = lower value): 0.967 | normalized growth (locus YPL256C, strain CLN2, stronger effect = lower value): 0.882 | normalized growth (locus YPR025C, strain CCL1, stronger effect = lower value): 0.972 | normalized growth (locus YPR106W, strain ISR1, stronger effect = lower value): 0.956 | normalized growth (locus YPR111W, strain DBF20, stronger effect = lower value): 0.946 | normalized growth (strain NNK1, stronger effect = lower value): 0.944 | normalized growth (strain TSCII, stronger effect = lower value): 0.965

Cc1c(C)c(C)c(CSc2nc3ccccc3[nH]2)c(C)c1C
normalized growth [3]: 1.01 | normalized growth [4]: 1.02 | normalized growth (locus YCL061C, strain MRC1, stronger effect = lower value): 1.04 | normalized growth [1]: 1.03 | normalized growth (locus YDL134C, strain PPH21, stronger effect = lower value): 1.02 | normalized growth [5]: 1.02 | normalized growth [6]: 1.03 | normalized growth [7]: 1.03 | normalized growth [2]: 1.08 | normalized growth [8]: 1.04 | normalized growth [9]: 1.01 | normalized growth [10]: 1.04 | normalized growth [11]: 1.07 | normalized growth [12]: 1.03 | normalized growth [13]: 1.02 | normalized growth [14]: 1.06 | normalized growth [15]: 1.01 | normalized growth [16]: 1.03 | normalized growth [17]: 1.03 | normalized growth [18]: 1.01 | normalized growth [19]: 1.03 | normalized growth [20]: 1.05 | normalized growth [21]: 1.05 | normalized growth [22]: 1.02 | normalized growth [23]: 1.03 | normalized growth [24]: 1.08 | normalized growth [25]: 1.03 | normalized growth [26]: 1.26

N#Cc1cccc(CSC2=NCN(C3CC3)CN2)c1
normalized growth [3]: 1 | normalized growth [4]: 1.01 | normalized growth [1]: 0.98 | normalized growth [5]: 0.934 | normalized growth [6]: 1.02 | normalized growth [7]: 0.996 | normalized growth [2]: 1 | normalized growth [8]: 1.03 | normalized growth [9]: 1 | normalized growth [10]: 0.979 | normalized growth [11]: 0.989 | normalized growth [12]: 1.01 | normalized growth [13]: 1.05 | normalized growth [14]: 1.01 | normalized growth [15]: 0.993 | normalized growth [16]: 1.04 | normalized growth [17]: 1.01 | normalized growth [18]: 1.01 | normalized growth [19]: 0.952 | normalized growth (locus YMR307W, strain GAS1, stronger effect = lower value): 0.978 | normalized growth [20]: 0.997 | normalized growth [21]: 1.02 | normalized growth [22]: 0.999 | normalized growth [23]: 1.02 | normalized growth [24]: 0.886 | normalized growth [25]: 1.01 | normalized growth [26]: 1
